This is an account of results in PubChem BioAssay AID504339 (National Center for Advancing Translational Sciences (NCATS), 2011).

Hit rate of the full screen: of about 390,000 compounds, about 17,000 (4.4%) were called active. A call without a number means that no potency is given here. About 8% were inconclusive and are not listed. Calls come from the whole dose curve; as a rule, active = well fitted inhibition curve with a large enough effect; inconclusive = small, poorly fitted or top-dose-only effect; inactive = no such curve, though single readings can be large or run the other way. Only a selection was taken, and actives are over-represented in it overall.
Potency is the fitted concentration of half-maximal effect.

The target of this test is Lysine-specific demethylase 4A (Homo sapiens) (UniProt O75164). As to the kind of experiment: qHTS Assay for Inhibitors of JMJD2A-Tudor Domain. Note: nearly all actives have a fitted effect of over 50% in size. The following applies: AlphaScreen JMJD2A-Tudor / H3K4me3 peptide binding; series mostly up to 114 µM. Background: qHTS replaces the single test concentration by a dilution series.
Sequence of Lysine-specific demethylase 4A (Homo sapiens) (O75164 whole entry, looked up, the tested form may be a part): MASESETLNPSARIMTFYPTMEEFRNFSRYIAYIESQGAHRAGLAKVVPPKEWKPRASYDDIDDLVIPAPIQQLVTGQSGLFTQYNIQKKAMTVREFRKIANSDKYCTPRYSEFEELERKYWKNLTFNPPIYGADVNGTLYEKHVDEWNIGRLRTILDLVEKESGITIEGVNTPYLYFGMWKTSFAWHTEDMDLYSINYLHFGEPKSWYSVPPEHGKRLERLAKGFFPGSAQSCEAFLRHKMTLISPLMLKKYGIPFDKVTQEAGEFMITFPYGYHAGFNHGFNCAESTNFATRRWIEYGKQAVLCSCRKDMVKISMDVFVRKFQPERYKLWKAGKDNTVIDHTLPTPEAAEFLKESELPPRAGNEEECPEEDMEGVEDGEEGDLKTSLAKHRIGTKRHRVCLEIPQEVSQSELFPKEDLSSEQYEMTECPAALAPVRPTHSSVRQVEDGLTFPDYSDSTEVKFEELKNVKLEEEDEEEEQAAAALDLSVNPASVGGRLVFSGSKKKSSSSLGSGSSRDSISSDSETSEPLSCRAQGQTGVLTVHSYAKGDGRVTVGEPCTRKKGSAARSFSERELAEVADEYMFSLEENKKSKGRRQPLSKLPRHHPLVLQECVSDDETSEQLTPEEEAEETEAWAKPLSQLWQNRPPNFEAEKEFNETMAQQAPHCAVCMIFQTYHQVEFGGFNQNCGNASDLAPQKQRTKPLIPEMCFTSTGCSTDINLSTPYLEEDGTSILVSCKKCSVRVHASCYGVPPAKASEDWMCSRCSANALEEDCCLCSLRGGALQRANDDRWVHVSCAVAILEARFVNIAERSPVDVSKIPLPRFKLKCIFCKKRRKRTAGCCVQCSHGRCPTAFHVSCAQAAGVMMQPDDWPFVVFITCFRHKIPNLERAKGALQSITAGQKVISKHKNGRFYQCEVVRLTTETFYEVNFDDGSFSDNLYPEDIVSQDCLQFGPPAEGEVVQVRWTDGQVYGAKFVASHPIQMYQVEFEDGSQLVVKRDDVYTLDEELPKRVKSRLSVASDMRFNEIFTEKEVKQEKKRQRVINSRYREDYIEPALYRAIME
For the molecule `CN(C)c1ccc(C2N(C)C(=O)c3ccccc3N2C)cc1` (configuration not stated), the Potency entry was “inactive”.

As to `Cc1cccc(-n2cnc(C(=O)Nc3cccnc3)c2)n1`, the Potency entry is “inactive”.

Take `COc1ccccc1-n1c(SCC(=O)Nc2cccc(C(=O)O)c2)nnc1-c1ccccc1O`: the Potency entry was “inactive”.

In the case of `O=C(N/N=C/c1ccc(Cl)cc1)c1nc2ccc([N+](=O)[O-])cc2c(=O)[nH]1`, the Potency was 28.2 µM (active).

Take `Cc1ccc(CN(C(=O)c2ccccc2[N+](=O)[O-])c2ccccn2)cc1`: the Potency result is “inactive”.

Regarding `CSc1ccc(CNCCN2CCOCC2)cc1`, the Potency entry is “inactive”.

With `Cc1nc([N+](=O)[O-])cn1CC(=O)Nc1ccc2c(c1)OCO2`, the Potency result is “inactive”.

In the case of `COc1ccc(NC(=S)NCC2CCN(c3ccc(OC)cc3)C2)cc1` (configuration not stated), the Potency was 35.5 µM (active).

For the molecule `O=C(NCc1ccc(F)cc1)c1ccc(Cn2c(SCc3ccc(F)cc3)nc3cccnc32)cc1`, the Potency entry is “inactive”.

With `OC[C@@H]1O[C@H](n2cnc3c(SCc4ccccc4)ncnc32)[C@H](O)[C@H]1O`, the Potency result is “inactive”.

Turning to `Cc1coc2c(O)cc3c(c12)OC1(N2CCCCC2)C(=O)NCCCC31` (configuration not stated), the Potency is 20 µM (active).

In the case of `CCOC(=O)C1CCN(c2c(Nc3cc(C)cc(C)c3)c(=O)c2=O)CC1`, the Potency entry was “inactive”.

Consider `Cc1nn(C(C)C(=O)Nc2ccc(C(C)C)cc2)c(=O)c2c1sc1ccccc12` (configuration not stated), for which the Potency result was “inactive”.

For `CC(=O)Nc1nc(N(C)C)nc(N(C)C)n1`, the Potency entry is “inactive”.

Consider `O=C(Cn1cncn1)N/N=C/c1c2ccccc2cc2ccccc12`, for which the Potency result was “inactive”.

With `CCOc1ccccc1CNC(=O)c1ccc(-n2c(C)cc3c2CCC(C)C3)cc1` (configuration not stated), the Potency result is “inactive”.

In the case of `O=C(CN1C(=O)C2C3C=CC(C3)C2C1=O)Nc1nc(-c2ccccn2)cs1` (configuration not stated), the Potency was 50.1 µM (active).

Take `COc1ccc(C(=O)CSc2c(C(C)C)cnc3c2c(=O)n(C)c(=O)n3C)cc1`: the Potency result was “inactive”.

As to `CC(=O)c1ccc(NC(=O)c2nc3nc(C)cc(C(F)F)n3n2)cc1`, the Potency result is “inactive”.

For `CCN(c1ncnc2c1cnn2-c1ccc(C)cc1)C1CCCCC1`, the Potency entry was “inactive”.

`CCOc1ccc(N(CC)S(=O)(=O)N2CCCC(C(=O)NCc3ccc(SC)cc3)C2)cc1` (configuration not stated): the Potency result was “inactive”.

In the case of `CCSc1nnc2c(n1)OC(c1ccc(OCC(=O)O)cc1)Nc1ccccc1-2` (configuration not stated), the Potency entry was “inactive”.
